EPAC2 antag – EPAC2 (human) antagonism | Q8WZA2 | AID 720708 | 0.18% of 360,000 active | EPAC2 GEF exchange of Rap1B-BODIPY-GDP, fluorescence | Potency, µM (titrated, usually from 114 µM), hits mostly inhibitors; further: nearly all actives have a fitted effect of over 45% in size
EPAC1 antag – EPAC1 (human) antagonism | O95398 | EPAC1 GEF assay, Rap1b-BODIPY-GDP exchange fluorescence | Potency, µM (series often up to 115 µM), actives largely listed as inhibitors | 0.14% of 360,000 active; further: nearly all actives have a fitted effect of over 50% in size
Target sequence (O95398 whole entry, looked up): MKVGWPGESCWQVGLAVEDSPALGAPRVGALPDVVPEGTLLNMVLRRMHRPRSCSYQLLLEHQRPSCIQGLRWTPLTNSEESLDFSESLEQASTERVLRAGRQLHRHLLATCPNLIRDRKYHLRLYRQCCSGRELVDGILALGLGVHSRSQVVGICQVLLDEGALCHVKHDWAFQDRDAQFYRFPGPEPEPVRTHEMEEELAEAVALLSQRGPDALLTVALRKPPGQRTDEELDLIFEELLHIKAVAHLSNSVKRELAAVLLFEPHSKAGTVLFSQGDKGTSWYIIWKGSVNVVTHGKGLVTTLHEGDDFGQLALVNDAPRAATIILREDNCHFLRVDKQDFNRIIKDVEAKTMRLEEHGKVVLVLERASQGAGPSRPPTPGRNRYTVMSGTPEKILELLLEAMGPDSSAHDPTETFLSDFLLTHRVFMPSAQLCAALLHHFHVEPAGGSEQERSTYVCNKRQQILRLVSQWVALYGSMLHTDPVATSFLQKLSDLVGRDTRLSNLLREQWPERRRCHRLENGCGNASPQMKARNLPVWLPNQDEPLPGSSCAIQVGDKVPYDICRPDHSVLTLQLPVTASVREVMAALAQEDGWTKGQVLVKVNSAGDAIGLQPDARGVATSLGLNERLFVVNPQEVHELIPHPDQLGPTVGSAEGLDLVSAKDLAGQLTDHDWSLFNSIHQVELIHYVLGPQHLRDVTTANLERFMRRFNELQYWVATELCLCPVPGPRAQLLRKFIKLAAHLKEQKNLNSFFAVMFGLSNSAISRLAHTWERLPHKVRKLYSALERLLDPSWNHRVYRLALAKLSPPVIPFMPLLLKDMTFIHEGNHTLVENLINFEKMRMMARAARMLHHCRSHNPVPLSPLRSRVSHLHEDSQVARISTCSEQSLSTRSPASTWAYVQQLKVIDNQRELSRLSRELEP
FBPA coupling cs – counter-screen for Giardia aldolase inhibitors: coupling enzyme system | coupling enzyme system counterscreen, AmpLite Red fluorescence | AID 2472 | 0.67% of 290,000 active | activity change, negative = inhibition, % at 58.2 µM, hits read low; in the data active means activity change below about -30%
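Coupling enzymes only (glyceraldehyde-3-phosphate) + compound, at 57.5 uM final, 10 min RT; add substrate/coupling/AmpLite Red mix, 20 min RT; fluorescence ex 525/em 598 nm. Actives flag coupling-system interference.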
USP1-UAF1 inh – blocks the human USP1/UAF1 deubiquitinase complex; 0.23% of 390,000 active; Potency, µM (top dose mostly 57.1 µM), most hits filed as inhibitors; recombinant USP1/UAF1, Ub-Rhodamine cleavage fluorescence; AID 743255; O94782; further: nearly all actives have a fitted effect of over 60% in size
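High-throughput fluorogenic screen: 1nM USP1/UAF1 complex, Ub-Rho substrate 150nM final, 50mM HEPES pH 7.8 with 0.5mM EDTA, 0.1 mg/ml BSA, 1mM TCEP and 0.01% Tween-20.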
EPAC1 agonist – agonists of human EPAC1. O95398. EPAC1 agonist qHTS, biochemical assay; response scale: 100% = response to 6.5 mM cAMP. Potency, µM (top dose mostly 154 µM), usual class: activators. 0.073% of 360,000 active. AID 720707; further: nearly all actives have a fitted effect of over 60% in size
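Nucleotide exchange assay: 100 nM EPAC1 with 250 nM Rap1B loaded with BODIPY-GDP and 50 uM GDP, room temperature. Fluorescence (480/540 nm) read every 5 min for 30 min; signal change normalized to 6.5 mM cAMP as full agonist.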
EPAC2 ag – agonists of human EPAC2 (RAPGEF4); Q8WZA2; EPAC2 activation, biochemical qHTS; response scale: 100% = 6.5 mM cAMP response; Potency, µM (series often up to 154 µM), most hits filed as activators; 0.079% of 360,000 active; further: nearly all actives have a fitted effect of over 50% in size
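Readout is BODIPY fluorescence (480 nm excitation, 540 nm emission), which falls as labeled GDP is exchanged off Rap1B. EPAC2 at 100 nM acted on 250 nM RAP1B-BODIPY-GDP with 50 uM GDP present.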
Of the large screens only hits and unclear results are named; the others gave an inactive call. Only some compounds are listed: those with a hit (about 0.87% of all), similar ones and a draw of the others. Unless noted, the call rests on the fitted dose curve; in most records, active means well fitted curve in the direction sought with a large enough effect; inconclusive means small, poorly fitted or top-dose-only effect, or another doubt; inactive means no such curve, though single readings can be large; an effect the other way counts as inactive or inconclusive.

O=C(/C=C/c1ccco1)Nc1cccc(C(=O)Nc2ccccc2C(=O)O)c1	EPAC1 antag 50µM
O=C1C=C(NCCO)C(=O)c2cnccc21	none (no result: EPAC2 antag, EPAC1 antag, USP1-UAF1 inh, EPAC1 agonist, EPAC2 ag)
O=C(O)c1ccccc1C(=O)OCCCc1ccncc1	none (no result: FBPA coupling cs)
CC(=O)Nc1ccc(S(=O)(=O)NCC2CCC(C(=O)NCCN(CC(C)C)CC(C)C)CC2)cc1 (stereo not given)	none (no result: EPAC2 antag, EPAC1 antag, FBPA coupling cs, EPAC1 agonist, EPAC2 ag)
COC(=O)C1=CN(c2ccc(Oc3ccccc3)cc2)C(N)=C(C#N)C1c1cccc(OC)c1OC (stereo not given)	none (no result: FBPA coupling cs, USP1-UAF1 inh)
Nc1ccc2cn[nH]c2c1	FBPA coupling cs -32
CC1(C)CC(=O)C2=C(C1)c1c(ccc3ccccc13)NC2c1ccc(C(=O)O)cc1 (stereo not given)	none
CCOC(=O)c1ccc(-n2c(CN3CCC(C(N)=O)CC3)nc3ccc([N+](=O)[O-])cc3c2=O)cc1	none
COCOCCn1cc(CN2CCS(=O)(=O)N(Cc3ccc(-c4ccc(F)cc4)cc3)C(C(C)C)C2=O)nn1 (stereo not given)	none (no result: FBPA coupling cs)
Cn1ccnc1C(O)c1ccccc1 (stereo not given)	none
Oc1c(C=Nc2cccnc2)sc2ccccc12	none
COC(=O)Cc1cc(=O)n2[nH]c(C(F)(F)F)nc2n1	FBPA coupling cs -34
O=C1C=CC(=O)c2c(O)c(Cl)c(Cl)c(O)c21	FBPA coupling cs -90 (no result: EPAC2 antag, EPAC1 antag, USP1-UAF1 inh, EPAC1 agonist, EPAC2 ag)
NCCNCCNCCN	none
CCCCn1c(NS(=O)(=O)c2ccccc2)c(S(=O)(=O)c2ccc(C)cc2)c2nc3ccccc3nc21	EPAC1 antag 50µM, FBPA coupling cs -32, USP1-UAF1 inh 28µM
COc1cc(NC(=O)c2cnc(N)s2)cc(C(=O)Nc2cccc(C(F)(F)F)c2)c1	EPAC1 antag 40µM
COc1ccc(NC(=O)c2csc3c2CCCC3)cc1	none
CC(Nc1ncnc2sccc12)c1ccccc1 (stereo not given)	none
O=C(O/N=C1\CCCCC1c1ccc([N+](=O)[O-])cc1[N+](=O)[O-])c1c(F)cccc1F (stereo not given)	FBPA coupling cs -31
COc1ccc2ccccc2c1C(O)c1nccn1C (stereo not given)	USP1-UAF1 inh inconclusive, EPAC1 agonist 63.1µM, EPAC2 ag 100µM
O=C(NCc1ccccc1Cl)c1ccc(CSCc2ccccc2Cl)o1	none (no result: EPAC2 antag, EPAC1 antag, FBPA coupling cs, EPAC1 agonist, EPAC2 ag)
CCN(CC)C(=O)Cn1c(C)c(/C=C/c2cc[n+](C)cc2)c2ccccc21	USP1-UAF1 inh 25µM, EPAC2 ag inconclusive
COc1ccc(NC(=O)CN2CCN(Cc3ccc4c(c3)OCO4)CC2)cc1OC	FBPA coupling cs -38.3
Nc1cc2nn(-c3ccccc3)nc2cc1Cl	FBPA coupling cs -43.8, USP1-UAF1 inh inconclusive
COC1=CC(=O)c2ccccc2C1=O	USP1-UAF1 inh 13µM (no result: FBPA coupling cs)
CC(C)CCN1C(=O)c2cccc3c(N)ccc(c23)C1=O	USP1-UAF1 inh inconclusive, EPAC1 agonist 71µM, EPAC2 ag inconclusive (no result: FBPA coupling cs)
Cc1nc2ccccc2c(=O)n1/N=C/c1ccccc1O	EPAC1 antag 79.4µM
COc1cc(CNc2ccc3[nH]c(=O)[nH]c3c2)ccc1OCC(=O)NC(C)(C)C	FBPA coupling cs -30
O=C1Nc2ccccc2/C1=N\N=C\c1ccc(O)c(O)c1	EPAC1 antag 40µM
O=C1C=C(NCCc2cc(Br)c(O)c(Br)c2)C(=O)c2ncccc21	EPAC2 antag 79.4µM, EPAC1 antag 50.1µM, USP1-UAF1 inh 3.55µM (no result: FBPA coupling cs)
Cc1nc2ccccc2c(=O)n1/N=C/c1ccc(O)c(O)c1O	EPAC1 antag inconclusive, FBPA coupling cs -44.7
O=S1(=O)CCN(Cc2csc(-c3cccs3)n2)CC1	none
CCOc1ccccc1OCCCC(=O)Nc1ccc(OC)nc1	FBPA coupling cs -32
COc1ccc2nc(SCC(=O)N3CCCCCC3)c(C#N)cc2c1	none
COc1ccc(CN2CCNC(=O)C2CC(=O)N2CCCCO2)cc1OC (stereo not given)	FBPA coupling cs -30.1
CCOC(=O)c1c(C)[nH]c(O)c1C=Nc1ccccc1	none
CCOC(=O)CC(=O)CSc1nc2ccc(C)cc2cc1C#N	USP1-UAF1 inh 28µM, EPAC1 agonist inconclusive, EPAC2 ag 100µM
COc1cccc(CNc2ccc(N3CCCCC3)cc2)c1OC	FBPA coupling cs -34.1, USP1-UAF1 inh inconclusive
CC1=CC(=Nc2c(C)n(C)n(-c3ccccc3)c2=O)C=C(C)C1=O	FBPA coupling cs -48
CCOC(=O)Nc1cc2c(c(N)n1)N=C(c1ccccc1)CN2	EPAC1 antag 89.1µM, USP1-UAF1 inh inconclusive (no result: FBPA coupling cs)
COc1ccc(SN=C2C(C)=CC(=O)C=C2C)cc1	none
CSc1ccc(C2C(C#N)=C(N)Oc3c2ccc(=O)c2c(C)oc(C)c32)cc1 (stereo not given)	EPAC1 antag inconclusive, FBPA coupling cs -35.9, USP1-UAF1 inh inconclusive
CC(=O)N1CC=C2C(C#N)=C(N)C(C#N)(C#N)C(CCc3ccccc3)C2C1 (stereo not given)	none
C[C@H](CO)N1C[C@H](C)[C@@H](CN(C)C(=O)Nc2ccc3c(c2)OCO3)Oc2ccc(NS(=O)(=O)c3ccccc3)cc2C1=O	none (no result: FBPA coupling cs)
O=C(CSc1nc2c(sc3ccccc32)c(=O)n1CCCN1CCOCC1)NCC1CCCO1 (stereo not given)	none
C[C@]1(C2CCCC2)Cc2cc(OCC(=O)O)c(Cl)c(Cl)c2C1=O	none (no result: FBPA coupling cs)
Cc1cccc(N2C(=O)c3cccc4c(N(C)CCO)ccc(c34)C2=O)c1	USP1-UAF1 inh 28µM, EPAC1 agonist 112µM, EPAC2 ag 100µM
COC(=O)c1cn(C(=O)OC)c2ccccc12	none
Cc1ccc(C2CC(=O)N3CN(Cc4ccco4)CSC3=C2C#N)cc1 (stereo not given)	none
O=C(NC(=S)NC1CCCCCC1)c1cncc(Br)c1	none
CC1CCN(S(=O)(=O)c2ccc3c(c2)N(CC(=O)NCc2cccnc2)C(=O)CS3)CC1	none
CCNc1ccc(Br)cc(C(=O)/C=C/c2ccc(Cl)cc2)c1=O	USP1-UAF1 inh 32µM
COc1ccc2nc(N3CCCCC3)c(C#N)cc2c1	FBPA coupling cs -33.2

Screening data from PubChem BioAssay.
